# Source: publication PMC7862700, “An all-to-all approach to the identification of sequence-specific readers for epigenetic DNA modifications on cytosine”
# Experiments:
# Assay in all cases: DAPPL (digital affinity profiling via proximity ligation, sequencing); 10 mM Tris-HCl pH 7.5, 50 mM NaCl, 1 mM DTT, 4% glycerol, room temperature, 30 min; GST-TFs on glutathione beads, 16-mer random dsDNA library, 0.1% formaldehyde crosslink after washing; high values mean tight binding
# FLI1 = molecular target: T1, FLI1 (Homo sapiens, UniProt Q01543 1-452); settings: protein: recombinant; tags: N-terminal GST; dsDNA, one strand shown
# T1 sequence: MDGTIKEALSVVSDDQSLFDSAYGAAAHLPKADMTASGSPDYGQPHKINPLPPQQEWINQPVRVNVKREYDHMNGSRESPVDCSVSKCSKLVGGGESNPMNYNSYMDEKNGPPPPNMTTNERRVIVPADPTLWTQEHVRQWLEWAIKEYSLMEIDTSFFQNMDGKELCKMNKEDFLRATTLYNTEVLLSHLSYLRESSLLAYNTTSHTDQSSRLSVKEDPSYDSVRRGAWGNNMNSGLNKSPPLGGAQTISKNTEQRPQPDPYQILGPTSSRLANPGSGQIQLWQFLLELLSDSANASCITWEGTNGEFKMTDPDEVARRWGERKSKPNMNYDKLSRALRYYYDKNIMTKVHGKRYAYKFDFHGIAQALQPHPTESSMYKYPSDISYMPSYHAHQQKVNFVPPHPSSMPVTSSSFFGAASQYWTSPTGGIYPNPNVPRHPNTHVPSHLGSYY
# Procedure, shortened: (§1)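 Binding signal is given per hexamer as its read frequency for a factor divided by its frequency in the tag-only sample. GST-fused human transcription factors were expressed in yeast, captured on glutathione beads, barcoded with DNA and pooled with that sample, then incubated with 200 nmole of a 16-mer random double-stranded DNA library in Tris/NaCl/DTT/glycerol buffer for 30 min at room temperature. The pools were then washed, crosslinked, proximity-ligated, amplified by PCR and sequenced on an Illumina NextSeq500.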
# ELK1 = molecular target: T2, ELK1 (Homo sapiens, UniProt P19419 1-428); settings: protein: recombinant; tags: N-terminal GST; dsDNA, one strand shown
# T2 sequence: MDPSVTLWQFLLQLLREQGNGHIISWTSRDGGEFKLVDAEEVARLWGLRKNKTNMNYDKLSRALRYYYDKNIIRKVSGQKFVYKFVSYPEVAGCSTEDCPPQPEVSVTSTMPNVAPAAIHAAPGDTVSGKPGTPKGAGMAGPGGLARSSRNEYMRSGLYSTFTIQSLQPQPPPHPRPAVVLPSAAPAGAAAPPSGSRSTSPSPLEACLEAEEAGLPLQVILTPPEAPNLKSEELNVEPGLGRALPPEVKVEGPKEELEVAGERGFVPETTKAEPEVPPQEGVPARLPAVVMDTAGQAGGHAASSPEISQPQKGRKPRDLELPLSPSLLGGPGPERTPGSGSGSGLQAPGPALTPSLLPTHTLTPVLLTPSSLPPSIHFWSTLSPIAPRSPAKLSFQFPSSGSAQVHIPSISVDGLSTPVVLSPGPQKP
# Procedure, shortened: as §1
# GABPA = molecular target: T3, GABPA (Homo sapiens, UniProt Q06546 1-454); settings: protein: recombinant; tags: N-terminal GST; dsDNA, one strand shown
# T3 sequence: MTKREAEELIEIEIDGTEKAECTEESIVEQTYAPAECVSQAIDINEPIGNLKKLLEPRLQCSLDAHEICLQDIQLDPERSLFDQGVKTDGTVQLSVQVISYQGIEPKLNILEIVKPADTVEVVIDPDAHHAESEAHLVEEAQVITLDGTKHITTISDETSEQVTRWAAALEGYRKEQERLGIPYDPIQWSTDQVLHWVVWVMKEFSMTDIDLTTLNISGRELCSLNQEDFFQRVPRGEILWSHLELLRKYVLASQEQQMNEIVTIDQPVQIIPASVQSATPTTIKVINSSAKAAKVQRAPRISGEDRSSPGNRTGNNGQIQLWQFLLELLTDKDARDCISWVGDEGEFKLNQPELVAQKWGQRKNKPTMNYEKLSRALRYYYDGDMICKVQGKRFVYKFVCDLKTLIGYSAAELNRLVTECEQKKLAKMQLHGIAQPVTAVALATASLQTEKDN
# Procedure, shortened: as §1
# ERG = molecular target: T4, ERG (Homo sapiens, UniProt P11308 1-479); settings: protein: recombinant; tags: N-terminal GST; dsDNA, one strand shown
# T4 sequence: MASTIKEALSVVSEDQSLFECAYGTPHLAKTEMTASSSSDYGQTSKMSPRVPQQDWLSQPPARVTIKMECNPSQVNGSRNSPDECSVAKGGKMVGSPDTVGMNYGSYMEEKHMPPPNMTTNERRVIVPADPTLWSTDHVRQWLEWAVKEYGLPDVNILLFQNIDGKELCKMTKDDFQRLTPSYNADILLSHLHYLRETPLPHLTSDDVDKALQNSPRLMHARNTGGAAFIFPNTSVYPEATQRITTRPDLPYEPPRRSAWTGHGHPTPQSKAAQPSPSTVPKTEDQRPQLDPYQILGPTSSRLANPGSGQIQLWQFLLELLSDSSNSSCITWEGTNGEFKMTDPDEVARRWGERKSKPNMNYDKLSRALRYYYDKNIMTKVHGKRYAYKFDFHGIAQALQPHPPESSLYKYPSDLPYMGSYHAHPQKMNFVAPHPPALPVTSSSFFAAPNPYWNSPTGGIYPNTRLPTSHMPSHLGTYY
# Procedure, shortened: as §1
# ELF1 = ELF1 (Homo sapiens, UniProt P32519 1-619); settings: protein: recombinant; tags: N-terminal GST; dsDNA, one strand shown
# Sequence of ELF1 (P32519 whole entry): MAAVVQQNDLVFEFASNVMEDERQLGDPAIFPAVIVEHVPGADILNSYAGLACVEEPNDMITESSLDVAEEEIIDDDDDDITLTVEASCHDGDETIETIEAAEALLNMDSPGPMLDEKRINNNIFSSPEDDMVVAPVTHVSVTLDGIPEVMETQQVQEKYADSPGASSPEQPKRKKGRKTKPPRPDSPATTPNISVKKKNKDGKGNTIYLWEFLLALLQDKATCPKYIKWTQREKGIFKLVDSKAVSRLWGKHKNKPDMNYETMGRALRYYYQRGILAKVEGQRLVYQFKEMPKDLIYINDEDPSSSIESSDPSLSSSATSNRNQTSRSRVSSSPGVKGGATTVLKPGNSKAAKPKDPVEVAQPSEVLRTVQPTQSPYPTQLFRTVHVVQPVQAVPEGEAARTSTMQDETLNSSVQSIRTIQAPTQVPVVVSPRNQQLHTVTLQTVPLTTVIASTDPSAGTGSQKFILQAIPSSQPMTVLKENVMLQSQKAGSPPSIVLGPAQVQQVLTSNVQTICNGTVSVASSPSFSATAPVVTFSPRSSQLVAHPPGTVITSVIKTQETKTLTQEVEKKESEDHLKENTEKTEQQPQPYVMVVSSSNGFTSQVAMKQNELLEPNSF
# Procedure, shortened: as §1
# EHF = molecular target: T5, EHF (Homo sapiens, UniProt Q9NZC4 1-300); settings: protein: recombinant; tags: N-terminal GST; dsDNA, one strand shown
# T5 sequence: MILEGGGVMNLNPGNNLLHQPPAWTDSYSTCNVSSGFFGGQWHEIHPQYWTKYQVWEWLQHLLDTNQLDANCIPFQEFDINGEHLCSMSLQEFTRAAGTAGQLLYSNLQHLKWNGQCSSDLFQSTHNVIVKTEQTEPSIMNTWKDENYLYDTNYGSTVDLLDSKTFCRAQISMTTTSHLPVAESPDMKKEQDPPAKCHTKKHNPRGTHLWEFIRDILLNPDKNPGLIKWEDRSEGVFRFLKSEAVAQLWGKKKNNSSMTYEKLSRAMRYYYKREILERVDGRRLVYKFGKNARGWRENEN
# Procedure, shortened: as §1
# SPI1 = SPI1 (Homo sapiens, UniProt P17947 1-270); settings: protein: recombinant; tags: N-terminal GST; dsDNA, one strand shown
# Procedure, shortened: as §1
# SPIB = SPIB (Homo sapiens, UniProt Q01892 1-262); settings: protein: recombinant; tags: N-terminal GST; dsDNA, one strand shown
# Sequence of SPIB (Q01892 whole entry): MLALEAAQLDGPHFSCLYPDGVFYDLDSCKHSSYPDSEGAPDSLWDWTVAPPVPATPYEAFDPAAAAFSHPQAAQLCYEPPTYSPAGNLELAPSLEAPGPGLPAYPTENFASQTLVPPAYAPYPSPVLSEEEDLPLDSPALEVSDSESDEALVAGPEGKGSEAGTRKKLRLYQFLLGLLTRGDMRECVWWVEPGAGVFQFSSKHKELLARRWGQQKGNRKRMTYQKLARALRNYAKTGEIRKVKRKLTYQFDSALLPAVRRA
# Procedure, shortened: as §1
# ELK3 = molecular target: T6, ELK3 (Homo sapiens, UniProt P41970 1-407); settings: protein: recombinant; tags: N-terminal GST; dsDNA, one strand shown
# T6 sequence: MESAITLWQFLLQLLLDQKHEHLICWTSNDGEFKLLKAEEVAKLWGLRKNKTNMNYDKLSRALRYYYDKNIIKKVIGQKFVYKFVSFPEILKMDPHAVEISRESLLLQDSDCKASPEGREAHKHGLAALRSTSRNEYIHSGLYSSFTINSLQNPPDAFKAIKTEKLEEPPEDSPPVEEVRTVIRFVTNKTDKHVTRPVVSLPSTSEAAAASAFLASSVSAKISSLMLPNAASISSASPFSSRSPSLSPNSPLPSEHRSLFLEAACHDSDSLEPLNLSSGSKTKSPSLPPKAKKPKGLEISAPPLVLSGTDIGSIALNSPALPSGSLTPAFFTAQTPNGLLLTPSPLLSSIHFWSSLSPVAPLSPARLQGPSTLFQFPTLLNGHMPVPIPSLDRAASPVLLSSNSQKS
# Procedure, shortened: as §1
# FEV = molecular target: T7, FEV (Homo sapiens, UniProt Q99581 1-238); settings: protein: recombinant; tags: N-terminal GST; dsDNA, one strand shown
# T7 sequence: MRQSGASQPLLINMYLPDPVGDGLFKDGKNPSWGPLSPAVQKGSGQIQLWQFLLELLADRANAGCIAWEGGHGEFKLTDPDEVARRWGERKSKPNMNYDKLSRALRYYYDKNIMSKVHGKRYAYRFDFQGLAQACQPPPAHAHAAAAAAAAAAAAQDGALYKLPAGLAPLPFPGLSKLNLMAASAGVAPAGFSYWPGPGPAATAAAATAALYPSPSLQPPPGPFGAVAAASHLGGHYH
# Procedure, shortened: as §1
# ETV5 = ETV5 (Homo sapiens, UniProt P41161 1-510); settings: protein: recombinant; tags: N-terminal GST; dsDNA, one strand shown
# Sequence of ETV5 (P41161 whole entry): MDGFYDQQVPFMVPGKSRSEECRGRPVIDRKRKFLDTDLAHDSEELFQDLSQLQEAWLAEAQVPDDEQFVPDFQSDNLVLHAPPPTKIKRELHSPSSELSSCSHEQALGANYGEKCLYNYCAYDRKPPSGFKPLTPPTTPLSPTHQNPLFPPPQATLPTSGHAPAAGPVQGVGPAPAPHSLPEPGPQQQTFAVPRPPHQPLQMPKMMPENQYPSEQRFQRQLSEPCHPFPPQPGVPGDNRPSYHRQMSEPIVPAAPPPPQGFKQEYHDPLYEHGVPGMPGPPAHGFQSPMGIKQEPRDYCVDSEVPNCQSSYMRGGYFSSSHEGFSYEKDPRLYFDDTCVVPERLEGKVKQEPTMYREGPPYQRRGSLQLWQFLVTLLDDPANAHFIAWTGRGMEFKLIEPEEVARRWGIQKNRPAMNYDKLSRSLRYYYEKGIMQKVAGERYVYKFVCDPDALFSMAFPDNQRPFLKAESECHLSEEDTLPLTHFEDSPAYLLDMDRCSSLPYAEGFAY
# Procedure, shortened: as §1
# HSF1 = HSF1 (Homo sapiens, UniProt Q00613 1-529); settings: protein: recombinant; tags: N-terminal GST; chain copies: 3; dsDNA, one strand shown
# Sequence of HSF1 (Q00613 whole entry): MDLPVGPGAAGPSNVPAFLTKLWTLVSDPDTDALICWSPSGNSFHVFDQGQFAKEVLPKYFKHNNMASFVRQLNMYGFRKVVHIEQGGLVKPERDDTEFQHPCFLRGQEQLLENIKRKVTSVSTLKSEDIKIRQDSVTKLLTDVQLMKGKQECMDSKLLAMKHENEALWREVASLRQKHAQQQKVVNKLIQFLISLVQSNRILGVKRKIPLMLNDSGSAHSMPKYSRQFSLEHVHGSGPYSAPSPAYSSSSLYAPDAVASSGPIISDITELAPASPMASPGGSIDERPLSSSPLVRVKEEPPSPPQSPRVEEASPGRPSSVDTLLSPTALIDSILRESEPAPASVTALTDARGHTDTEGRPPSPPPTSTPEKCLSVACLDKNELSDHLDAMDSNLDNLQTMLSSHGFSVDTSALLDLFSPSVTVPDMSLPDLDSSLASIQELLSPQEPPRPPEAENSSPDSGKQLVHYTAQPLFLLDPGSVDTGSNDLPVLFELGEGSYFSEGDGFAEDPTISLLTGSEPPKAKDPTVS
# Procedure, shortened: as §1
# SPIC = molecular target: T8, SPIC (Homo sapiens, UniProt Q8N5J4 1-248); settings: protein: recombinant; tags: N-terminal GST; dsDNA, one strand shown
# T8 sequence: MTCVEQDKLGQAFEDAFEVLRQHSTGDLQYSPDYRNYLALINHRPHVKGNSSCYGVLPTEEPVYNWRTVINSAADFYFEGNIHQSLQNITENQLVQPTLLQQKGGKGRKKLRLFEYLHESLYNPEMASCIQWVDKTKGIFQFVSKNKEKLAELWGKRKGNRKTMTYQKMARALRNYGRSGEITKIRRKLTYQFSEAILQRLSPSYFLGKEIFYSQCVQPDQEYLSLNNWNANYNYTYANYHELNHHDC
# Procedure, shortened: as §1
# ELF4 = ELF4 (Homo sapiens, UniProt Q99607 1-663); settings: protein: recombinant; tags: N-terminal GST; dsDNA, one strand shown
# Sequence of ELF4 (Q99607 whole entry): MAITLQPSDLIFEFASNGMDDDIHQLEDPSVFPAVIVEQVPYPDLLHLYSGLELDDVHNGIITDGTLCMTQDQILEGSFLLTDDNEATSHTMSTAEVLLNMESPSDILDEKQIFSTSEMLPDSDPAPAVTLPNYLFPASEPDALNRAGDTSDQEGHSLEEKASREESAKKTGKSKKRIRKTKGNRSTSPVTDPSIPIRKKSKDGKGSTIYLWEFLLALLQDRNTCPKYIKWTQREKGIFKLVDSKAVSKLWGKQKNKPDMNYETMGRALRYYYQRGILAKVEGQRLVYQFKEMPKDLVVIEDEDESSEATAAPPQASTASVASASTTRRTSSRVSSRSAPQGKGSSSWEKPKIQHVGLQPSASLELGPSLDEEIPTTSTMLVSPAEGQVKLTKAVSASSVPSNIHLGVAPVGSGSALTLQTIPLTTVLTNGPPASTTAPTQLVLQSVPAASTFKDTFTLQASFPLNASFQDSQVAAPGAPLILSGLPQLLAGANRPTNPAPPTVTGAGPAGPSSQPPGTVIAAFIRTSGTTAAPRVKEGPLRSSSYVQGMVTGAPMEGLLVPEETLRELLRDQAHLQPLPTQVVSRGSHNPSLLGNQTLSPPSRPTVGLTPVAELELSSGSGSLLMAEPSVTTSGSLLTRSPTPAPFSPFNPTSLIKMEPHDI
# Procedure, shortened: as §1
# ELK4 = molecular target: T9, ELK4 (Homo sapiens, UniProt P28324-2 1-405); settings: protein: recombinant; tags: N-terminal GST; dsDNA, one strand shown
# T9 sequence: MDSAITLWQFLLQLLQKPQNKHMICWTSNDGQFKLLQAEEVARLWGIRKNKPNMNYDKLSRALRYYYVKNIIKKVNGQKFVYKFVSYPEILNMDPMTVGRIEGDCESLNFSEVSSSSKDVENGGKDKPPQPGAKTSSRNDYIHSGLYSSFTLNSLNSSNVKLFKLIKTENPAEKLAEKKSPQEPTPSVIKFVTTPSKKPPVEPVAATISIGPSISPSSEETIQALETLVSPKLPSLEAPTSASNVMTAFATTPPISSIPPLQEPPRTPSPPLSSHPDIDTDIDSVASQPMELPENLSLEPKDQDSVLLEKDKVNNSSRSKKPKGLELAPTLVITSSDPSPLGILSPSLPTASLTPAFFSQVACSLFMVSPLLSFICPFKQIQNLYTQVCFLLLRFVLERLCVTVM
# Procedure, shortened: as §1
# ETV2 = molecular target: T10, ETV2 (Homo sapiens, UniProt O00321 1-342); settings: protein: recombinant; tags: N-terminal GST; dsDNA, one strand shown
# T10 sequence: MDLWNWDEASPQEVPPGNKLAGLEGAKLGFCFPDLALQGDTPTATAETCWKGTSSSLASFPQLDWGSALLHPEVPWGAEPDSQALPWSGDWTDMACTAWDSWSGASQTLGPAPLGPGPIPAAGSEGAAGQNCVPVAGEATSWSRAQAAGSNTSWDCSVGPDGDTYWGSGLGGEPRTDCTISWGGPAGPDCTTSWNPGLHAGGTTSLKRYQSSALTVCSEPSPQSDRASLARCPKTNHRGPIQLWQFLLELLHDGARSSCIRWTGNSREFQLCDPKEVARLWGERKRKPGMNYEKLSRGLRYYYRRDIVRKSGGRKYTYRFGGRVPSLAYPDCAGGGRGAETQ
# Procedure, shortened: as §1
# ELF3 = molecular target: T11, ELF3 (Homo sapiens, UniProt P78545 1-371); settings: protein: recombinant; tags: N-terminal GST; dsDNA, one strand shown
# T11 sequence: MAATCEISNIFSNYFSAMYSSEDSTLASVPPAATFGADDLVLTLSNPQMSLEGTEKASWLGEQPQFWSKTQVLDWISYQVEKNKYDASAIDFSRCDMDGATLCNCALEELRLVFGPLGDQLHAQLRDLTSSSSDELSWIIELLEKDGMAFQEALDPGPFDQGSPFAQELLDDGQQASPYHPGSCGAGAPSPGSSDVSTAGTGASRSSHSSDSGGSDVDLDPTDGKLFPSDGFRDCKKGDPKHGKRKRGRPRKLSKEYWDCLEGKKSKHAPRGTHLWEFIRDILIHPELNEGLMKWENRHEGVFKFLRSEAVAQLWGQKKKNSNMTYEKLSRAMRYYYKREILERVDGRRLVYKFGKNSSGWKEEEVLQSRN
# Procedure, shortened: as §1
# CRX = CRX (Homo sapiens, UniProt O43186 1-299); settings: protein: recombinant; tags: N-terminal GST; dsDNA, one strand shown
# Sequence of CRX (O43186 whole entry): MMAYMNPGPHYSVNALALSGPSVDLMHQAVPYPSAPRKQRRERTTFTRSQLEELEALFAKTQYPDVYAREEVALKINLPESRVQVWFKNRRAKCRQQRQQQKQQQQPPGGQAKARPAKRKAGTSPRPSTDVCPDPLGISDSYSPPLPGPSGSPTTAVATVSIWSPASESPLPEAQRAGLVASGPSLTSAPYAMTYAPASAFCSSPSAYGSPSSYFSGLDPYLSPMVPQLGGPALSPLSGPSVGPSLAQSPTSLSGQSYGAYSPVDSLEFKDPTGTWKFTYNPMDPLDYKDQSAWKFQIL
# Procedure, shortened: as §1
# ETV1 = ETV1 (Homo sapiens, UniProt P50549 1-477); settings: protein: recombinant; tags: N-terminal GST; dsDNA, one strand shown
# Sequence of ETV1 (P50549 whole entry): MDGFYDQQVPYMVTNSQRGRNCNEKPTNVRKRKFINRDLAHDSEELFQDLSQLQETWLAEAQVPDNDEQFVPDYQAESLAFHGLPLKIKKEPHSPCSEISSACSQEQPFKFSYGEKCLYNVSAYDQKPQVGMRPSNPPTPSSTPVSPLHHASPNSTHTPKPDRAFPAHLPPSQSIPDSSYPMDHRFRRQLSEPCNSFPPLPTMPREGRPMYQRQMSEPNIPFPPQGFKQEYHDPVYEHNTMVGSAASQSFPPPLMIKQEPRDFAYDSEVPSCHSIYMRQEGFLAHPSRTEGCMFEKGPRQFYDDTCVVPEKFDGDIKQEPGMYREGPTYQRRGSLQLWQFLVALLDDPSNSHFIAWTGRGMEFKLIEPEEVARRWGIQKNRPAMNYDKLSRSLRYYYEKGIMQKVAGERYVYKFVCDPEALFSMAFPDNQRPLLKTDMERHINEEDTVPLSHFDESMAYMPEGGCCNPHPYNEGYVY
# Procedure, shortened: as §1
sequence,measurement,setting,value
CACTAA,binding signal,FLI1,"1.09 fold enrichment (6-mer frequency, TF over GST control)"
same,binding signal,ELK1,"1.21 fold enrichment (6-mer frequency, TF over GST control)"
same,binding signal,GABPA,"1.11 fold enrichment (6-mer frequency, TF over GST control)"
same,binding signal,ERG,"1.1 fold enrichment (6-mer frequency, TF over GST control)"
same,binding signal,ELF1,"1.18 fold enrichment (6-mer frequency, TF over GST control)"
same,binding signal,EHF,"1.21 fold enrichment (6-mer frequency, TF over GST control)"
same,binding signal,SPI1,"1.19 fold enrichment (6-mer frequency, TF over GST control)"
same,binding signal,SPIB,"1.18 fold enrichment (6-mer frequency, TF over GST control)"
same,binding signal,ELK3,"1.18 fold enrichment (6-mer frequency, TF over GST control)"
same,binding signal,FEV,"1.12 fold enrichment (6-mer frequency, TF over GST control)"
same,binding signal,ETV5,"1.13 fold enrichment (6-mer frequency, TF over GST control)"
same,binding signal,HSF1,"1.29 fold enrichment (6-mer frequency, TF over GST control)"
same,binding signal,SPIC,"1.25 fold enrichment (6-mer frequency, TF over GST control)"
same,binding signal,ELF4,"1.2 fold enrichment (6-mer frequency, TF over GST control)"
same,binding signal,ELK4,"1.2 fold enrichment (6-mer frequency, TF over GST control)"
same,binding signal,ETV2,"1.2 fold enrichment (6-mer frequency, TF over GST control)"
same,binding signal,ELF3,"1.3 fold enrichment (6-mer frequency, TF over GST control)"
same,binding signal,CRX,"1.67 fold enrichment (6-mer frequency, TF over GST control)"
same,binding signal,ETV1,"1.12 fold enrichment (6-mer frequency, TF over GST control)"
